PubChem BioAssay (NCATS)
“And” between values parts separate entries of the source, which are not always exact repeats. Equal values may be shown once. Records with an inconclusive call do not appear. The source made the active and inactive calls. Unless noted, calls follow the shape of the dose curve; as a rule, active = well fitted curve in the direction sought with a large enough effect; inconclusive = small, poorly fitted or top-dose-only effect, or another doubt; inactive = no such curve, though single readings can be large; an effect the other way counts as inactive or inconclusive.

Columns and labels:
[1] = Cell Viability - HUV-EC-C (AID 542);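 also: cells exposed to compound for 40 hours; % is scaled to controls: 0 for no effect and ±100 for the full control effect; nearly all actives have a fitted effect of over 35% in size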
Outline: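 Concentration-dependent ATP loss in HUV-EC-C cells is the measure. Exposure lasts 40 hr at 37 °C; luminescence follows CellTiter-Glo addition, and Hill fits give AC50.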

[2] = Cell Viability - H-4-II-E (AID 543);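 also: cells exposed to compound for 40 hours; nearly all actives have a fitted effect of over 35% in size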; also: potency is read from the fitted curve at half-maximal effect
Outline: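 AC50 from Hill-modelled qHTS concentration-response curves. H-4-II-E rat hepatoma cells in complete medium, 40 hr exposure at 37 °C, viability by CellTiter-Glo ATP luminescence.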

[3] = Cell Viability - Renal Proximal Tubule (AID 545); conditions: renal proximal tubule cells viability, primary cells of rat origin; activity change, negative = cytotoxicity: at 91.7 µM (top of the series);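 also: cells exposed to compound for 40 hours; nearly all actives have a fitted effect of over 40% in size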; also: potency is read from the fitted curve at half-maximal effect;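 as to activity change, negative = cytotoxicity: 0% = DMSO only and -100% = 100 µM tamoxifen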
Outline: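 Luminescent ATP signal (CellTiter-Glo) served as the viability read-out after 40 hr compound exposure of freshly isolated rat proximal tubule cells at 37 °C. Concentration-dependent ATP loss was fitted with the Hill equation to give AC50.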

[4] = Cell Viability - Mesenchymal (AID 546); conditions: mesenchymal cells viability, qHTS; activity change, negative = cytotoxicity: at 91.7 µM (top of the series);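 also: cells exposed to compound for 40 hours before reading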; also: potency is read from the fitted curve at half-maximal effect;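 as to activity change, negative = cytotoxicity: 0% = DMSO only and -100% = 100 µM tamoxifen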
Outline: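 CellTiter-Glo luminescence (intracellular ATP, 20 min room temperature) after 40 hr compound exposure at 37 °C of 1000 glomerulus-derived human kidney mesenchymal cells/well; AC50 values obtained by fitting qHTS concentration-response data to the Hill equation.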

[5] = Cell Viability - NIH 3T3 (AID 541); conditions: NIH 3T3 cell viability, qHTS; activity change, negative = cytotoxicity: at 92.2 µM (top of the series);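 also: cells exposed to compound for 40 hours; nearly all actives have a fitted effect of over 25% in size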; also: potency is read from the fitted curve at half-maximal effect;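 as to activity change, negative = cytotoxicity: plate controls were DMSO alone for no effect and tamoxifen positive control for full effect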
Outline: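 In this cytotoxicity screen, acute toxicity is scored as an ATP drop measured by CellTiter-Glo in NIH 3T3 fibroblasts following a 40 hr, 37 °C incubation with compound.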

[6] = Cell Viability - SH-SY5Y (AID 544); conditions: SH-SY5Y neuroblastoma cell viability; viability change, negative = cytotoxic: at 92.2 µM (top of the series);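 also: cells exposed to compound for 40 hours; nearly all actives have a fitted effect of over 55% in size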; also: potency is read from the fitted curve at half-maximal effect;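 as to viability change, negative = cytotoxic: 0% = DMSO alone and -100% = 100 µM tamoxifen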
Outline: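 Quantitative HTS in SH-SY5Y neuroblastoma cells, 40 hr treatment at 37 °C, ATP content by luciferase luminescence; AC50 from Hill fits.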

[7] = target: Glucocorticoid receptor (Homo sapiens) (UniProt P04150); assay: GR-GFP Redistribution (AID 450;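 active = compounds whose dose series gives a full or clear partial fitted curve of increased nuclear translocation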; also: potency is read from the fitted curve at half-maximal effect); conditions: U2OS GR-GFP nuclear translocation, laser cytometry, 2 h
Chain of Glucocorticoid receptor (Homo sapiens) (P04150 whole entry, looked up, the tested form may be a part): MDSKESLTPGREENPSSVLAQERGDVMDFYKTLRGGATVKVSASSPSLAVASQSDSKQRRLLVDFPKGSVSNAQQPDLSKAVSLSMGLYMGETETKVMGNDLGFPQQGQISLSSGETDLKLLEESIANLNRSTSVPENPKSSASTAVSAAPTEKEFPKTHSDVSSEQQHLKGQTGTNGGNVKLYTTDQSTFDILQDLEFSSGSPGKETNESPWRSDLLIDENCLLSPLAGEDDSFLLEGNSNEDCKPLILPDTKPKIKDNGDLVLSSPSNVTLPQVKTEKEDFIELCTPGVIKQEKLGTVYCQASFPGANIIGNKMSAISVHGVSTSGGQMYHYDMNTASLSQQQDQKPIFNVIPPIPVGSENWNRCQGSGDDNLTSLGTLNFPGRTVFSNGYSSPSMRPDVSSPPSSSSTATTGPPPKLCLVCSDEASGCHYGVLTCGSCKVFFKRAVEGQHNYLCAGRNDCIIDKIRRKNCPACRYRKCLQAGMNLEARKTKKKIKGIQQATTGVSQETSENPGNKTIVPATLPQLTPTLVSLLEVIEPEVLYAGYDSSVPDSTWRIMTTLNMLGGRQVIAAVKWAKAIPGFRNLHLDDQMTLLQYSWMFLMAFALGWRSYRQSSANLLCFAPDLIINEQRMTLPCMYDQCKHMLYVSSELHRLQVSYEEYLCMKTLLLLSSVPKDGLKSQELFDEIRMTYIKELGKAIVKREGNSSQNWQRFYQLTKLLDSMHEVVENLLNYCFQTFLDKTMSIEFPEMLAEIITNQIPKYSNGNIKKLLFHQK

[8] = target: Glucocorticoid receptor (Homo sapiens) (UniProt P04150); assay: GR-EFC Redistribution (AID 451; calls by dose curve; also: potency is read from the fitted curve at half-maximal effect); conditions: CHO-K1 GR-EFC translocation, beta-gal luminescence, 2 h
Outline: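 Translocation of GR-ED fusion to nuclear EA restores b-gal, read by luminescence after 1 h room-temperature detection. Engineered CHO-K1 biosensor cells, 1,000/well, exposed 2 h at 37 C to titrations up to 46 uM final.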

[9] = target: 3',5'-cyclic-AMP phosphodiesterase 4B (Homo sapiens) (UniProt Q07343); assay: qHTS Assay for Inhibitors of PDE-IV (AID 607; active = well fitted activation curve with a large enough effect in the main read-out, with a control signal flat, not every such curve was filed as active; also: % of control where 0% means no effect)
Chain of 3',5'-cyclic-AMP phosphodiesterase 4B (Homo sapiens) (Q07343 whole entry, looked up): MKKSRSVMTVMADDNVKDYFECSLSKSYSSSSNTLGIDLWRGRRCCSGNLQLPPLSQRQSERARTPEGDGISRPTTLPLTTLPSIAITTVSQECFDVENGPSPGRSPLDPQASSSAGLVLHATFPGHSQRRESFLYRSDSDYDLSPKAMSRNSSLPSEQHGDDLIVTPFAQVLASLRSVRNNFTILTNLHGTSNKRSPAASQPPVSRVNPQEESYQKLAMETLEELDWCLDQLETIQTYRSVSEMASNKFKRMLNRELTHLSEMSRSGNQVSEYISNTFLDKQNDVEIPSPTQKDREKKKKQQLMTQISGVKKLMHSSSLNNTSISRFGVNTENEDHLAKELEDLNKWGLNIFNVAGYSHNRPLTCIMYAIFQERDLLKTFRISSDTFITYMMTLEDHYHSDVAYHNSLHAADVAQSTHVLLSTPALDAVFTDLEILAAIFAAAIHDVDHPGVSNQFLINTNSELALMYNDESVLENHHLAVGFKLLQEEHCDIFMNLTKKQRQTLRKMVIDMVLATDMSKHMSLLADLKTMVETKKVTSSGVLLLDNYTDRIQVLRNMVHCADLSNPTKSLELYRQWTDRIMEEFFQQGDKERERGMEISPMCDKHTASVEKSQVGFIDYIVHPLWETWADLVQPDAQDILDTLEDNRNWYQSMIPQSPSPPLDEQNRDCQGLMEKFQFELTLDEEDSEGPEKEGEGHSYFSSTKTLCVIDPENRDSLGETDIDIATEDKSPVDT
Outline: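 Live HEK293 cells with a modified cyclic nucleotide-gated (CNG) channel report intracellular cAMP via membrane-potential dye fluorescence (ex 535/em 590 nm). Endogenous PDE-IV was targeted. Compounds were tested at up to 22.9 uM final; RO 20-1724 100 uM served as control.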

Nc1cccc2c(N)cccc12
inactive: Potency [1] | Potency [2] | Potency [3] | Potency [4]

CCCCCCCCCCCCCCCC[n+]1ccccc1
active: Potency [5] 25.1 µM | Potency [2] 3.98 µM | Potency [6] 25.1 µM | Potency [3] 31.6 µM | Potency [4] 31.6 µM

CC(C)(c1ccc(O)cc1)c1ccc(O)cc1
inactive: activity change, negative = cytotoxicity [5] -22.2% and -23.1% | Potency [1] | Potency [2] | Potency [6] | Potency [3] | Potency [4]

CCCCC(CC)COC(=O)c1ccccc1C(=O)O (stereo not given)
inactive: activity change, negative = cytotoxicity [5] 10.8% | Potency [1] | Potency [2] | Potency [6] | Potency [3] | Potency [4]

c1ccc2occc2c1
inactive: activity change, negative = cytotoxicity [5] -5.88% | Potency [1] | Potency [2] | Potency [6] | Potency [3] | Potency [4]

NCC(=O)O
inactive: Potency [7] > 46 µM | Potency [8] > 46 µM | outcome [9]

Oc1ccccc1
inactive: activity change, negative = cytotoxicity [5] -17.5% | Potency [1] | Potency [2] | Potency [6] | Potency [3] | Potency [4]

CC(=O)OC/C=C(C)/C=C/C=C(C)/C=C/C1=C(C)CCCC1(C)C
inactive: Potency [1] | Potency [4]
active: activity change, negative = cytotoxicity [5] -114% | viability change, negative = cytotoxic [6] -99.5%
